Source: PubChem
VDR inh – blocks the human vitamin D receptor. P11473. VDR-SRC2-3 peptide fluorescence polarization, 2 h. Potency, µM, without a hit: max response, negative = inhibition, usual class: inhibitors. actives 0.93% (n = 400,000). AID 504847; further: potency means the concentration at half of the fitted maximal effect; on the % scale 0 is the no-effect control and ±100 the full control effect
Target sequence (P11473 whole entry, looked up): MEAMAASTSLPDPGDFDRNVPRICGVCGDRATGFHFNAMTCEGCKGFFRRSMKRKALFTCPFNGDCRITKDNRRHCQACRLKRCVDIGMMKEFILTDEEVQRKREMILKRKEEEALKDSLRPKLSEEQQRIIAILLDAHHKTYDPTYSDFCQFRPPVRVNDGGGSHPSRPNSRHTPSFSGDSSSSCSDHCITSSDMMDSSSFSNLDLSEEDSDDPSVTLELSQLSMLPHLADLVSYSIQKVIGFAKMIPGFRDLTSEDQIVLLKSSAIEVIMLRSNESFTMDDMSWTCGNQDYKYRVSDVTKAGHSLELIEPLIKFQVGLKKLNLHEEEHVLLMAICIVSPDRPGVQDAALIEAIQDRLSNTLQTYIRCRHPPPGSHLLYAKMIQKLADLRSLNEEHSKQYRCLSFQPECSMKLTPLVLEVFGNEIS
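Measured by FP: displacement of SRC2-3 coactivator peptide from VDR by library compounds, following a two-hour ambient incubation.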
PLK1 PBD inh – inhibitors of human PLK1 polo-box domain binding; P53350; Plk1 PBD binding of FITC phosphopeptide, fluorescence polarization; Potency, µM, inactives show max response, negative = inhibition, hits mostly inhibitors; actives 2.8% (n = 360,000); AID 720504; further: potency means the concentration at half of the fitted maximal effect; series mostly up to about 57 µM; on the % scale 0 is the no-effect control and ±100 the full control effect; nearly all actives have a fitted effect of over 65% in size
Rango dissoc inh – inhibitors of RanGTP-induced Rango-importin beta complex dissociation; AID 540253; actives 0.071% (n = 340,000); Biochemical FRET Rango-importin beta, RanGTP-induced dissociation; Potency, µM (titrated, usually from 46.1 µM), for the others: at the highest dose activity change, negative = inhibition; O95149+P62826; calls by dose curve; further: potency means the concentration at half of the fitted maximal effect; % of control where 0% means no effect; nearly all actives have a fitted effect of over 45% in size
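Quantitative HTS using a FRET biosensor: 0.1 uM Rango, 0.25 uM importin beta, 0.6 uM Ran, 2 mM GTP, 0.2 uM RCC1 final, PBS with DTT, Tween-20 and BSA. Post-read taken 45 min after Ran addition.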
PI5P4K alpha inh – PI5P4K alpha (human) kinase inhibition; P48426; PI5P4Kalpha enzyme, ADP-Glo luminescence, 60 min; hits give low values; max response, %; actives 1.2% (n = 330,000); active means max response of -50% or lower; inconclusive means between -30% and -50%; inactive means -30% or higher; further: value at the top dose of about 77 µM; on the % scale 0 is the no-effect control and ±100 the full control effect
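Enzyme plus substrate dispensed, test compounds pinned in, then ATP (5 microM final) added. After 60 min at RT, ADP-Glo reagent 1 for 45 min and reagent 2 for 30 min preceded luminescence imaging.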
Rango-impB inh – Rango-importin beta binding inhibition. actives 0.031% (n = 340,000). Q14974. AID 540263. Potency, µM (titrated, usually from 92.2 µM), without a hit: at the top dose inhibition of complex formation. Rango CFP/YFP FRET sensor + importin beta, 45 min; calls by dose curve;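 further: potency means the concentration at half of the fitted maximal effect; 0% = DMSO wells and 100% = buffer wells lacking importin beta; nearly all actives have a fitted effect of over 15% in size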
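FRET biosensor Rango (snurportin 1 IBB between N-terminal EYFP and C-terminal Cerulean), 50 nM in PBS/1 mM DTT/0.02% Tween-20/0.1% BSA, preincubated 5 min RT with compound; 0.125 microM importin beta added, 45 min RT, CFP/YFP FRET ratio read.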
KAT2A inh – GCN5L2 (KAT2A) acetyltransferase inhibition; Q92830; GCN5L2 HAT assay, ThioGlo1 CoA-SH fluorescence; Potency, µM (titrated, usually from 58.9 µM), without a hit: at the highest dose activity change, negative = inhibition, most hits filed as inhibitors; actives 0.21% (n = 390,000); AID 504327; further: potency means the concentration at half of the fitted maximal effect; on the % scale 0 is the no-effect control and ±100 the full control effect
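Preincubate 20nM GCN5L2 with compound 15 min, RT → add 50uM ThioGlo1 + 75uM H3(1-25) + 70uM acetyl-CoA → read fluorescence 0 and 20 min. Primary qHTS; fluorescent artifacts likely.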
Numbers without * were called inactive; ? = inconclusive; nt = no result given. Only some compounds are listed: those with a hit (about 3.6% of all), similar ones and a draw of the others. Unless noted, the call rests on the fitted dose curve; in most records, active means well fitted curve in the direction sought with a large enough effect; inconclusive means small, poorly fitted or top-dose-only effect, or another doubt; inactive means no such curve, though single readings can be large; an effect the other way counts as inactive or inconclusive.

SMILES	VDR inh	PLK1 PBD inh	Rango dissoc inh	PI5P4K alpha inh	Rango-impB inh	KAT2A inh
COc1ccccc1C(=O)Nc1nc2ccccc2[nH]1	?	21.2µM*	-0.6%	?	-1.4%	-9.8%
O=C(NC1CCCCC1)n1c(=O)oc2ccc(Cl)cc21	-0.4%	5.97µM*	-11.3%	nt	-5.3%	0.3%
C=C(C)C1CCC2(C(=O)O)CCC3(C)C(CCC4C5(C)C(C=O)C(O)C(C)(C)C5CCC43C)C12 (stereo not drawn)	-4.0%	?	13.1%	-54.3*	1.9%	-26.5%
NC(=O)c1cc2ccc(O)cc2oc1=NCc1ccccc1	-13.9%	11.9µM*	?	nt	?	-5.1%
CC1CCN(c2ccc(-c3cccc(NS(=O)(=O)c4cccs4)c3)nn2)CC1	3.8%	nt	nt	nt	nt	0.2%
O=C(Nc1cccc(-c2nc3ccccc3c(=O)o2)c1)c1ccccc1	-2.4%	21.2µM*	0.3%	-20.9	4.4%	?
COc1ccc(N(C(=O)C(C)C)S(=O)(=O)c2cccs2)cc1	-6.5%	0.1%	-3.9%	nt	0.3%	-4.1%
CC(=O)N(C)C	nt	nt	nt	nt	nt	11.1%
COc1cc(S(=O)(=O)n2ccnc2C(C)C)ccc1Br	18.1%	nt	nt	nt	nt	-7.9%
COc1cc(C2C(C#N)=C(N)Oc3n[nH]c(-c4cccnc4)c32)cc(Br)c1O (stereo not drawn)	12.2%	-7.9%	?	-63.5*	?	-5.7%
CCc1nn2c(=O)cc(COc3ccc(NC(=O)c4ccco4)cc3)nc2s1	-8.7%	26.7µM*	4.0%	1.4	?	-18.0%
O=c1[nH]n(-c2ccccn2)c(=O)c2ccccc12	?	29.9µM*	21.5%	-8.5	?	-3.1%
CC1=NN(c2ccc(C)cc2C)C(=O)C1C(c1ccccc1O)C1C(=O)N(c2ccc(C)cc2C)N=C1C (stereo not drawn)	?	?	1.0%	-10.1	5.0%	-6.1%
CCOc1ccc(S(=O)(=O)NCCc2c(C)[nH]c3c(Cl)cccc23)cc1C	0.5%	nt	nt	nt	nt	-16.1%
Cc1cc(=O)oc2c3c(cc(OCC(=O)N4CCC(C(=O)O)CC4)c12)OC(C)(C)CC3	2.9%	-6.3%	-6.9%	0.4	-2.8%	17.8µM*
COc1ccc(-c2cc3ccc(O)c(CN4CCCC4)c3oc2=O)cc1	7.1%	nt	nt	nt	nt	?
CC(=O)Oc1cccc(N2C(=O)C3C(C2=O)C2C=CC3C23CC3)c1 (stereo not drawn)	4.2%	-4.1%	-2.5%	nt	-2.5%	0.1%
COc1ccc2c(c1)c1c(c(=O)n(-c3cc(Cl)ccc3C)c(=O)n1Cc1ccc(F)cc1)n2C	28.2%	nt	nt	nt	nt	-13.9%
CC(NC(=O)Cc1ccsc1)c1ccc(F)cc1 (stereo not drawn)	-19.7%	-14.1%	0.1%	-11.0	-2.0%	-8.2%
Cc1cc(C)c(S(=O)(=O)N2CCC(N3CCN(Cc4ccc(F)cc4)C(=O)C3=O)CC2)c(C)c1	16.0%	nt	nt	nt	nt	5.3%
CN(C)c1ccc(NC(=O)c2cccc(C(=O)Nc3ccc(N(C)C)cc3)n2)cc1	79.4µM*	-20.8%	3.6%	-21.7	3.1%	-7.5%
CCCCC(=O)/C=C/n1c(=S)oc2ccccc21	12.6µM*	?	-6.9%	13.6	-0.6%	-4.9%
Cc1[nH][nH]c(=O)c1C(c1ccc([N+](=O)[O-])cc1)c1c(C)[nH][nH]c1=O	?	26.7µM*	-13.1%	4.7	3.2%	?
N#Cc1cccc(-c2nc3cnc(N4CCOCC4)nc3n(C[C@H]3CCCO3)c2=O)c1	6.7%	nt	nt	nt	nt	-19.9%
Cc1ccc(C)c(NC(=O)Cn2c(=O)n(CC3CCCO3)c(=O)c3ccccc32)c1 (stereo not drawn)	14.0%	nt	nt	nt	nt	-0.5%
SMILES	VDR inh	PLK1 PBD inh	Rango dissoc inh	PI5P4K alpha inh	Rango-impB inh	KAT2A inh
c1ccc(-c2n[nH]c3c2CCC3)cc1	-1.0%	-1.4%	3.9%	3.4	-0.8%	0.5%
CC(C)N=c1scc(-c2ccco2)n1/N=C/c1ccc(O)c(O)c1	1.6%	-13.6%	1.3%	-3.1	-0.6%	?
COc1ccc(S(=O)(=O)N2CCN(c3ccc(C)cc3C)CC2)cc1OC	-26.9%	23.8µM*	-7.7%	-1.3	1.2%	-7.8%
Cc1cc(C)cc(OCC(=O)Nc2nc(-c3cccnc3)cs2)c1	?	11.9µM*	18.2%	-20.3	2.7%	-5.3%
CCN1C(=O)[C@H]2[C@@H](c3ccc(C)cc3)N3C(=O)N(c4ccc(OC)cc4)C(=O)[C@@]3(C)[C@H]2C1=O	-19.5%	21.2µM*	6.1%	4.9	?	1.1%
Cn1c(CSc2ccccc2)c(C#N)c2ccccc21	60.4%	-5.4%	11.7%	nt	-2.9%	-6.2%
CCOC(=O)c1cnc(NCc2ccccc2OC)c2ccccc12	3.5%	nt	nt	nt	nt	-8.8%
N#C/C(=C(/O)CCl)c1nc2c(s1)CCc1ccccc1-2	?	7.52µM*	3.3%	-26.9	-0.5%	-13.6%
CN1/C(=C\C(=O)COC(=O)CNC(=O)c2ccc3ccccc3c2)C(C)(C)c2ccccc21	-28.4%	18.9µM*	-14.5%	-13.6	?	-9.1%
COc1ccc(Nc2ncnc3c2cnn3Cc2ccccc2)cc1OC	-7.2%	-1.1%	-13.8%	nt	-0.2%	-7.3%
COc1ccccc1NS(=O)(=O)c1cc(NC(=O)c2ccccc2F)ccc1N1CCOCC1	-0.8%	26.7µM*	-0.4%	6.9	0.0%	-4.3%
c1ccc(SCc2nc(-c3ccncc3)no2)cc1	-8.2%	13.4µM*	-19.8%	nt	-1.3%	-3.5%
C#CCOCCOCCOCCNc1nc(N2CCN(C(=O)CCCCCCCCCCNC(=O)[C@H](CCCCN)n3cc(CCO)nn3)CC2)nc(N2CCN(C(=O)CCCCCCCCCCNC(=O)[C@H](CCCCN)n3cc(C[C@@H](C)CC)nn3)CC2)n1	26.9%	-21.8%	-17.2%	-61.6*	?	-6.8%
COc1ccc(NC(=O)Cn2c(SCc3ccc(C)cc3)nc3cccnc32)c(OC)c1	1.1%	nt	nt	nt	nt	-3.1%
CCN1C(=O)c2cccc3c(Cl)ccc(c23)C1=O	-9.4%	-11.1%	-6.0%	2.1	1.2%	-7.1%
COc1cc(NC(=O)C/C(C)=N/NC(=O)C(=O)NCCO)c(OC)cc1Cl	-29.7%	26.7µM*	-15.1%	8.8	-1.0%	-4.7%
CN(C)CCOC(=O)c1ccc2[nH]c3c(c2c1)CSCC3	-4.3%	29.9µM*	?	-10.2	?	-8.1%
Nc1ccc2c3c(cccc13)C(=O)N(c1ccccc1)C2=O	-10.8%	1.34µM*	?	0.5	?	-10.8%
COc1ccccc1-c1nc(SCC(=O)NCc2ccccc2)c2c(=O)n(C)c(=O)n(C)c2n1	6.5%	nt	nt	nt	nt	-8.0%
CC1(C)Cc2c(sc3ncn4c(=S)[nH]nc4c23)CO1	?	29.9µM*	1.0%	-53.2*	-6.6%	22.4µM*
Cc1ccc(/C=C/C(=O)O)cc1S(=O)(=O)NCCCO	5.0%	-7.8%	7.9%	-15.4	0.1%	-3.1%
COc1ccc2[nH]c3c(c2c1)CCN1C(=O)C(CC(=O)NCc2ccc(OC)c(OC)c2)C[C@H](C(=O)N2CCOCC2)[C@@]31C (stereo partly drawn)	-16.6%	26.7µM*	15.5%	-19.0	3.6%	1.3%
CCOc1ccc(NC(=O)c2ccc3c(=O)n4nc(Nc5ccccc5C)sc4nc3c2)cc1	-4.5%	nt	nt	nt	nt	-1.8%
